# Laboratory results: PubChem BioAssay (NCATS)
# Records with an inconclusive call do not appear. Unmarked numbers belong to inactive results. Calls come from the whole dose curve; as a rule, active = well fitted activation curve with a large enough effect; inconclusive = small, poorly fitted or top-dose-only effect, or another doubt; inactive = no such curve, though single readings can be large or run the other way.
# Molecular target: Rap guanine nucleotide exchange factor 3 (Homo sapiens) (UniProt O95398)
# Test: Counterscreen qHTS for agonist of cAMP-regulated guanine nucleotide exchange factor 3 (EPAC1) (AID 1645889); note: % of control where 0% means no effect; nearly all actives have a fitted effect of over 40% in size
# Details: EPAC1 Rap1B-BODIPY-GDP exchange, fluorescence; series mostly up to 154 µM; activation: at the top concentration
# How it was run: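 Rap1B–BODIPY-GDP (250 nM) with 50 uM GDP; compounds pin-transferred to 9.74 nM–152 uM final (activator) or from 7.32 nM upwards (inhibitor). Fluorescence Ex/Em 480/540 nm read at 5 and 30 min, then after adding cAMP or buffer, at room temperature.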
row,Compound,activation
1,Nc1ccc(N2CCCCC2)c2nonc12,6.94% [at 30.8 µM]
2,O=CN(c1ccccc1)c1ccc2ccccc2c1,4.55% [at 30.8 µM]
3,Cc1ccc(NS(=O)(=O)c2cccc(C(=O)OCC(=O)NCc3ccco3)c2)cc1,6.9%
4,CCn1cc(CN2CCc3c([nH]c4ccccc34)C2c2cccc(OC)c2)c(C)n1 (stereo unspecified),8.44% [at 30.8 µM]
5,COc1ccccc1C(=O)Nc1nnc(SCc2cc(=O)c3ccccc3[nH]2)s1,19.1%
6,O=C1/C(=C/c2ccc(O)c(O)c2)SC(=S)N1Nc1ccccc1,15.4%
7,CCCC[C@H]1COCCS(=O)(=O)N1Cc1ccc(Br)cc1,-14.7%
8,Nc1nc(N)c(-c2cccc(C(F)(F)F)c2)c(Cc2cccc(C(F)(F)F)c2)n1,-46.8%
9,Cc1ccnc(NC(=O)C2CCN(S(=O)(=O)c3cccc(C(F)(F)F)c3)CC2)c1,-2.02%
10,CCCc1nc2ccc(C(=O)OC)cn2c1Cc1ccccc1C(F)(F)F,-6.21%
11,CN1/C(=C/C=C/c2n(C)c3cc([N+](=O)[O-])c([N+](=O)[O-])cc3[n+]2C)C(C)(C)c2ccccc21,-18.6%
12,Cc1ccc(/C=C/C(=O)Nc2ccc([N+](=O)[O-])c(NC(=O)/C=C/c3ccc(C)o3)c2)o1,27.5% [at 30.8 µM]
13,COc1ccc2sc(-c3ccc(SC)cc3)c(C#CC(C)(C)O)c2c1,-23.3%
14,COc1cc2nc(N3CCNCC3)nc(N)c2cc1OC,10.6%
15,O=C(Nc1ccccc1N1CCCCC1)c1cnccn1,21.6% [at 30.8 µM]
16,Cc1cc(C)c(OCC(=O)N(Cc2ccco2)Cc2ccco2)c(C)c1,12.1%
